The record followed here is PubChem BioAssay (NCI).

A short description of this test: NCI Yeast Anticancer Drug Screen. Data for the mgt1 strain (AID 153). The note with it: S. cerevisiae mgt1 mutant growth inhibition, stronger effect = higher value. On the procedure:
Growth inhibition of yeast strains with defined genetic alterations is measured as a screen for potential anti-cancer activity. Selected strains with alterations in DNA damage repair or cell cycle control were exposed to compounds and growth inhibition was measured relative to vehicle treated controls. The strain used in this assay is mgt1

This is part of a sample that, as a whole, favours compounds with a hit. Of some 79,000 tested, about 15% had one in any assay. Values without a mark were called inactive. Calls of active or inactive are those of the source. Cut-off read from the data, not from the text of the source: active = growth inhibition above about 70%; inactive = the rest.

Consider `CCCNC(=O)OCc1c(COC(=O)NCCC)c(-c2ccc(Cl)c(Cl)c2)n2c1CCC2`, for which the growth inhibition reads like this: (at 1.2 µM) -48%; (at 3.7 µM) -35%; (at 11.0 µM) -30%; (at 33.0 µM) -7%; (at 100.0 µM) 50%.
On to `Nc1cc2ccccc2cc1N`, for which the growth inhibition was -30% (at 1.2 µM); -42% (at 3.7 µM); -33% (at 11.0 µM); -23% (at 33.0 µM); -18% (at 100.0 µM).
Taken in the same sequence, the figures for `CCOP(=O)(OCC)/C(C#N)=C\c1cccc2ccccc12` were -6%, -10%, -21%, 84% (active) and 98% (active).
`O=S(=O)(c1ccccc1)N1CN2CN(C1)CN(S(=O)(=O)c1ccccc1)C2`: the growth inhibition runs as follows: (at 1.2 µM) 0%; (at 3.7 µM) 7%; (at 11.0 µM) 5%; (at 33.0 µM) 7%; (at 100.0 µM) 6%.
For the molecule `O=[N+]([O-])c1ccc2nc(=S)[nH]n2c1`, the growth inhibition was 0% (at 1.2 µM); -4% (at 3.7 µM); -4% (at 11.0 µM); -8% (at 33.0 µM); 1% (at 100.0 µM).
Regarding `CSC(=S)N/N=C/c1ccccc1`, the growth inhibition reads like this: (at 1.2 µM) 3%; (at 3.7 µM) 2%; (at 11.0 µM) 22%; (at 33.0 µM) 27%; (at 100.0 µM) 39%.
With `Cc1cc(OCc2nc(N)nc(N)c2-c2ccc(Cl)c(Cl)c2)ccc1[N+](=O)[O-]`, the growth inhibition (at 1.2 µM) is 2%; the growth inhibition (at 3.7 µM) was 5%; the growth inhibition (at 11.0 µM) is 2%; the growth inhibition (at 33.0 µM) is 1%; the growth inhibition (at 100.0 µM) is 10%.
As to `O=C1Nc2ccc(Br)cc2C1=Nc1ccc(Cl)cc1`, the growth inhibition is, setting by setting: (at 1.2 µM) -52%; (at 3.7 µM) -55%; (at 11.0 µM) -21%; (at 33.0 µM) 20%; (at 100.0 µM) 50%.
